# IL-1B inflam inh: blocks inflammasome-driven IL-1 beta release | THP-1 LPS/ATP IL-1B secretion, AlphaLISA, 16 h; stronger effect = lower value | activity change, % at 57.5 µM | hit rate 4.7% among 360,000; in the data active means activity change below about -50%; inconclusive means mostly about -30% to -49%; further: on the % scale 0 is the no-effect control and ±100 the full control effect
#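 Secreted IL-1B measured by AlphaLISA bead assay after 16 h compound exposure of THP-1 cells; compounds (final up to 57.5 uM) added 1 h before LPS (250 ng/mL) and ATP (1.25 mM) stimulation; lower signal means less secretion.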
# HepG2 tox: kills HepG2 cells in TGF-b inhibitor counter-screen; Potency, µM (doses to about 46.1 µM), for inactives: at the top dose activity change, negative = cytotoxicity, usual class: cytotoxic; hit rate 0.76% among 410,000; AID 588856; HepG2 CAGA-GFP viability, ATP luminescence, 18 h; further: potency means the concentration at half of the fitted maximal effect
#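 CellTiter-Glo luminescence gave cytotoxicity after 18 hours at 37 degrees C. The cells were HepG2 CAGA-GFP in 1% FBS DMEM, stimulated with 500 pg/mL TGF-beta after compound addition. %Activity was normalised to no-cell wells (complete cell-killing) and DMSO (no toxicity), and curves were fitted and classified.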
# TDP1 block: inhibitors of human tyrosyl-DNA phosphodiesterase TDP1 | recombinant TDP1, AlphaScreen DNA substrate cleavage | Potency, µM (titrated, usually from 130 µM), for inactives: at the highest dose activity change, negative = inhibition, actives largely listed as inhibitors | Q9NUW8 | hit rate 0.28% among 350,000; further: potency means the concentration at half of the fitted maximal effect; on the % scale 0 is the no-effect control and ±100 the full control effect; nearly all actives have a fitted effect of over 40% in size
# Target sequence (Q9NUW8 whole entry, looked up): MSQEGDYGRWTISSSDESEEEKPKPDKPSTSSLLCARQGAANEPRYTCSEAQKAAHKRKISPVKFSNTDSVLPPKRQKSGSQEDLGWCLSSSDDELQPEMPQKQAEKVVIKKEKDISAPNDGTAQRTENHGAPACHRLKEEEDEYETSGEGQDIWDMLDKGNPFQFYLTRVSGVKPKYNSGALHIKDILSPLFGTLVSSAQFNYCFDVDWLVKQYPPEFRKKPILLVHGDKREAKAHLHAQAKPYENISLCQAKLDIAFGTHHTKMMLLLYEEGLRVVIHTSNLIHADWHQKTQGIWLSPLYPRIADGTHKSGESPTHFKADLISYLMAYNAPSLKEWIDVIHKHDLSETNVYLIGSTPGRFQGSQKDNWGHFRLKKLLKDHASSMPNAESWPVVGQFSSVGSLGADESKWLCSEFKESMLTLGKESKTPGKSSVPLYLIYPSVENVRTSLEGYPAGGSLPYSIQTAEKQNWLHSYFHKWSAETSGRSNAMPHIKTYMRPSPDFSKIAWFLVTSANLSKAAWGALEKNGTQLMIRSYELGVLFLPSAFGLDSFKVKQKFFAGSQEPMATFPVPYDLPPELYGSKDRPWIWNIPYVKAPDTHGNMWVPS
#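 Recombinant human Tdp1 (E. coli-expressed, 1 nM final) preincubated with compounds 15 min at room temperature, then 5'-biotin/3'-phosphotyrosine-FITC DNA substrate (15 nM final) added for 5 min. AlphaScreen beads (10 ug/ml final) added 10 min; cleavage lowers signal.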
# TGFb inhibitor: blocks TGF-b signaling. HepG2 CAGA-GFP TGF-b/SMAD3 reporter, GFP fluorescence, 18 h; TGF-beta stimulated, 500 pg/mL final. Potency, µM (top dose mostly 46.1 µM), for the others: at the highest dose activity, negative = inhibition, usual class: inhibitors. hit rate 1.2% among 410,000. AID 588855; further: potency means the concentration at half of the fitted maximal effect; on the % scale 0 is the no-effect control and ±100 the full control effect; nearly all actives have a fitted effect of over 65% in size
#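 Smad-responsive CAGA-GFP expression was quantified in HEPG2 cells exposed to compounds and 500 pg/mL final TGF-beta for 18 h at 37 degrees C; unstimulated wells defined full inhibition.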
# DT40 TDP1 no CPT: qHTS for Inhibitors of human tyrosyl-DNA phosphodiesterase 1 (TDP1): qHTS in cells in absence of CPT | hit rate 15% among 420,000 | DT40 Tdp1-/- hTDP1 cells, no CPT, ATP luminescence, 48 h | Potency, µM (titrated, usually from 46.2 µM), for inactives: at the top dose activity change, negative = growth inhibition, usual class: inhibitors; further: potency means the concentration at half of the fitted maximal effect; on the % scale 0 is the no-effect control and ±100 the full control effect; nearly all actives have a fitted effect of over 55% in size
#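 Cells were dispensed at 400 per well, compounds added by pin tool, plates incubated ≥48 hr at 37 °C, then CellTiter-Glo added for 30 min at room temperature before luminescence reading. Line: DT40 Tdp1-/- complemented with hTDP1; camptothecin omitted.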
# DT40 TDP1 CPT: growth inhibition of DT40 Tdp1-/-;hTDP1 cells with camptothecin (screen for TDP1 inhibitors); chicken DT40 Tdp1-/-;hTDP1 cells + 20 nM CPT, ATP luminescence, 48 h; Potency, µM (titrated, usually from 46.2 µM), without a hit: at the top dose activity change, negative = growth inhibition, most hits filed as inhibitors; hit rate 12% among 420,000; AID 686979; further: potency means the concentration at half of the fitted maximal effect; on the % scale 0 is the no-effect control and ±100 the full control effect; nearly all actives have a fitted effect of over 55% in size
#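 Chicken DT40 Tdp1-/- cells complemented with human TDP1, 400 cells/well, exposed to compounds plus 20 nM camptothecin for at least 48 h at 37 C; viability read as ATP content by CellTiter-Glo luminescence.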
# * hit, by the source's call; ? = inconclusive; . = not tested or not shown; [ ] = remark or other dose. The list is not random: actives were taken first. Their share in the collection is about 19%. Unless noted, the call rests on the fitted dose curve; in most records, active means well fitted curve in the direction sought with a large enough effect; inconclusive means small, poorly fitted or top-dose-only effect, or another doubt; inactive means no such curve, though single readings can be large; an effect the other way counts as inactive or inconclusive.
SMILES,IL-1B inflam inh,HepG2 tox,TDP1 block,TGFb inhibitor,DT40 TDP1 no CPT,DT40 TDP1 CPT
CCOC(=O)C1C2C=CC3(CN(Cc4cccs4)C(=O)C13)O2 (stereo not drawn),-1,13%,5%,9%,21µM*,?
Clc1ccccc1NN(Cc1ccccn1)c1ccccc1Cl,50,-40%,.,?,23µM*,?
Cc1ccc(/C=C2/Sc3ccccc3N(CC(=O)NCCCOC(C)C)C2=O)cc1,?,4%,3%,16%,?,?
Cc1cc(NC(=O)Cn2nnc3sc4c(c3c2=O)CCC(C(C)(C)C)C4)no1 (stereo not drawn),-27,-11%,11%,-26%,?,11µM*
CCOc1ccc(-c2nnc(SCC(=O)NCc3ccc(C)cc3)nc2-c2ccc(OCC)c(OC)c2)cc1OC,.,-5%,6%,1%,?,?
Cn1c(C2CCCN2C(=O)OC(C)(C)C)n[nH]c1=S (stereo not drawn),0,-3%,0%,-2%,2%,-2%
O=S(=O)(c1ccc(S(=O)(=O)N2CCN(C/C=C/c3ccccc3)CC2)cc1)N1CCCC1,13,-24%,4%,-4%,12µM*,?
Cc1ccc(-c2cc(C(F)F)n3ncc(C(=O)Nc4c(C)nn(Cc5c(Cl)cccc5Cl)c4C)c3n2)cc1,-7,0%,3%,-1%,15µM*,10µM*
COCOc1c2c(c(OCOC)c3c(OCOC)cccc13)/C(=N/N[S+](=O)([O-])c1ccc(C)cc1)C1=C2CCCC1,.,.,9%,.,.,.
COc1cccc(CSc2nc3n(n2)C(c2cccc(F)c2)C(C(=O)Nc2ccccc2C)=C(C)N3)c1 (stereo not drawn),.,3%,3%,1%,-3%,4%
O=[N+]([O-])c1cccc(S(=O)(=O)Nc2ccc(S(=O)(=O)N3CCCC3)cc2)c1,21,-2%,.,0%,-20%,-27%
CC(C)(CO)NC(=O)c1cnn(-c2ncc3c(n2)-c2ccccc2CC3)c1C1CC1,.,.,.,.,-25%,6%[9.04 µM]
CCC(C)Nc1nc2c(c(=O)n(C)c(=O)n2C)n1Cc1cccc(C)c1 (stereo not drawn),-18,-15%,-1%[56.1 µM],12%,-21%,1%
Cc1ccc(Sc2ccc(CO)cc2[N+](=O)[O-])cc1,0,-39%,6%,0%,?,13%
O=C1NC(=S)S/C1=C\c1ccc(SCc2ccco2)o1,4,-34%,.,?,?,18µM*
Cc1noc(C)c1Cn1c(C)c(C(=O)NCc2ccc3c(c2)OCCO3)sc1=O,30,0%,.,7%,16µM*,8.2µM*
O=C(NCc1ccccc1)C(c1ccc(F)cc1)N1CCN(c2ccccc2F)CC1 (stereo not drawn),-21,.,.,.,12µM*,9.2µM*
COCCn1c(N)c(C(=S)NC(=O)c2cccs2)c(=O)[nH]c1=O,-9,-3%,-9%,-4%,?,10µM*
COc1ccc(NC(=O)c2cc(S(=O)(=O)N3CCOCC3)cs2)cc1,11,-6%,0%,18%,-29%,-7%
COc1ccccc1CN(C)CC(=O)c1c(C)[nH]c2ccccc12,.,-27%,.,-5%,18µM*,18µM*
COC(=O)c1cc(C(=O)c2cc(F)ccc2O)cn2c(=O)c3c(C)c(C)sc3nc12,-6,-2%,.,-13%,-24%,4.1µM*
Nc1c(C(=O)N2CCOCC2)sc2nc(N3CCOCC3)c3c(c12)CCCC3,-10,-13%,5%,28%,?,?
CCC(CC)NC(=O)CN1CCN(S(=O)(=O)c2cccs2)CC1,14,-1%,5%,1%,-3%,11%
CCc1ccccc1OCc1nc2ccc(S(=O)(=O)N3CCOCC3)cc2[nH]1,-13,-26%,1%,12%,?,23µM*
O=C(NC(=S)Nc1ccc(S(=O)(=O)N2CCCC2)cc1)C1CCC1,14,3%,5%,0%,16µM*,?
SMILES,IL-1B inflam inh,HepG2 tox,TDP1 block,TGFb inhibitor,DT40 TDP1 no CPT,DT40 TDP1 CPT
COc1ccc2oc(=O)c(C(=O)NCc3ccco3)cc2c1,-5,-27%,-2%,-9%,2%,6%
Cc1ccc(Cn2nnc3c(=O)[nH]c(C4CCN(S(=O)(=O)c5ccccc5F)CC4)nc32)cc1,-61*,13%,13%,?,0%,-4%
CC(=O)NCCNC(=O)C1(C)Cc2c(-c3ccc(C(N)=O)cc3)ccnc2O1 (stereo not drawn),15,4%,.,27%,0%,0%
CCN(C(=O)c1cc2c(Cl)nc3ccccc3c2s1)c1cccc(Cl)c1,.,7%,3%,-1%,?,-6%
O=C(Cn1cnc2ccccc21)N/N=C/c1ccccc1,0,-14%,5%,-10%,-20%,-11%
Clc1ccc2c(c1)C(C1=NCCN1)c1ccccc1CS2 (stereo not drawn),-12,-5%,2%,-15%,5.8µM*,6.5µM*
CCc1nc2c(OCc3ccc(Cl)cc3)cccn2c1N(C)C(=O)C1CC1,-5,-21%,.,-14%,?,?
CCOc1cccc2c1Oc1nc(-c3ccccc3)nc(SCC(=O)Nc3ccc(F)cc3)c1C2,.,-19%,6%,-3%,?,?
COc1cccc(NC(=O)CN2C(=O)C3(SCC(=O)N3c3cc(C)cc(C)c3)c3ccccc32)c1 (stereo not drawn),.,-9%,-2%,1%,?,18µM*
CC(=O)Oc1ccc2ccccc2c1C(NC(=O)Cc1ccccc1)c1ccc(Cl)cc1 (stereo not drawn),-18,-39%,-2%,?,21µM*,?
Cc1sc2ncnc(NCc3cccnc3)c2c1C,38,4%,5%,-9%,?,?
CCN1CCN(S(=O)(=O)c2ccc(Cl)c(C(=O)Nc3cc(Cl)ccc3N3CCOCC3)c2)CC1,-62*,-11%,4%,0%,?,?
COc1ccc(CCNc2nc3c(c(=O)n(C)c(=O)n3C)n2Cc2ccccc2Cl)cc1OC,.,-3%,-1%,1%,7.3µM*,13µM*
